Test results: PMC7862700, “An all-to-all approach to the identification of sequence-specific readers for epigenetic DNA modifications on cytosine”

Columns and labels:
Assay in all cases: DAPPL (digital affinity profiling via proximity ligation, sequencing); 10 mM Tris-HCl pH 7.5, 50 mM NaCl, 1 mM DTT, 4% glycerol, room temperature, 30 min; GST-TFs on glutathione beads, 16-mer random dsDNA library, 0.1% formaldehyde crosslink after washing; high values mean tight binding
FEV = molecular target: T1, FEV (Homo sapiens, UniProt Q99581 1-238); settings: protein: recombinant; tags: N-terminal GST; dsDNA, one strand shown
T1 sequence: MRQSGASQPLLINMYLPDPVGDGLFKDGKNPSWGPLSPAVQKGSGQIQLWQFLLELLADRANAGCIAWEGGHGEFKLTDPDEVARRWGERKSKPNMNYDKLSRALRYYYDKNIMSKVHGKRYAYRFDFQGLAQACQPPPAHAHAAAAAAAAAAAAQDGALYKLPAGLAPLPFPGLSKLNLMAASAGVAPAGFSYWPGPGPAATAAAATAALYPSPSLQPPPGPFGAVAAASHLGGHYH
Summary of the method: (§1)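 Sequencing on an Illumina NextSeq500 followed washing, crosslinking with 0.1% formaldehyde, proximity ligation (BsaI/T4 ligase, 1 h, 37 °C) and PCR amplification of pools that had been incubated for 30 min at room temperature with 200 nmole of a random double-stranded 16-mer DNA library in Tris/NaCl/DTT/glycerol buffer. Each pool held DNA-barcoded human transcription factors, expressed in yeast as GST fusions and captured on glutathione beads, plus a tag-only sample. Binding signal is a hexamer's read frequency for a factor divided by its frequency in the tag-only sample.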

ETV5 = ETV5 (Homo sapiens, UniProt P41161 1-510); settings: protein: recombinant; tags: N-terminal GST; dsDNA, one strand shown
Chain of ETV5 (P41161 whole entry): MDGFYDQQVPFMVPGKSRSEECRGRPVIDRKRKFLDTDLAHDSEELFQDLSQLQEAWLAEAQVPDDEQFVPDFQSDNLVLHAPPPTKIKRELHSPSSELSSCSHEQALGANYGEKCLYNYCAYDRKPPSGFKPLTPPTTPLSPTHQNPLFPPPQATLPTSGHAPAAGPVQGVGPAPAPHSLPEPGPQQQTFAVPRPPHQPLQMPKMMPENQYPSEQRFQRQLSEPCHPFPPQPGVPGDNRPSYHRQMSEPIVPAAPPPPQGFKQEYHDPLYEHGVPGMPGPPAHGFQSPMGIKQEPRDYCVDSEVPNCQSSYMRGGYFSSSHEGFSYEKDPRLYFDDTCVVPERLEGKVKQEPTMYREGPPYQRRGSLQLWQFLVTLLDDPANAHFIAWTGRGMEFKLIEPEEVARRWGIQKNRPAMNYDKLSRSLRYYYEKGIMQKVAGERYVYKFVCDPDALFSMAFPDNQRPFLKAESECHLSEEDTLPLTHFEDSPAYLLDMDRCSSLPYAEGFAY
Summary of the method: as §1

HSF1 = HSF1 (Homo sapiens, UniProt Q00613 1-529); settings: protein: recombinant; tags: N-terminal GST; chain copies: 3; dsDNA, one strand shown
Chain of HSF1 (Q00613 whole entry): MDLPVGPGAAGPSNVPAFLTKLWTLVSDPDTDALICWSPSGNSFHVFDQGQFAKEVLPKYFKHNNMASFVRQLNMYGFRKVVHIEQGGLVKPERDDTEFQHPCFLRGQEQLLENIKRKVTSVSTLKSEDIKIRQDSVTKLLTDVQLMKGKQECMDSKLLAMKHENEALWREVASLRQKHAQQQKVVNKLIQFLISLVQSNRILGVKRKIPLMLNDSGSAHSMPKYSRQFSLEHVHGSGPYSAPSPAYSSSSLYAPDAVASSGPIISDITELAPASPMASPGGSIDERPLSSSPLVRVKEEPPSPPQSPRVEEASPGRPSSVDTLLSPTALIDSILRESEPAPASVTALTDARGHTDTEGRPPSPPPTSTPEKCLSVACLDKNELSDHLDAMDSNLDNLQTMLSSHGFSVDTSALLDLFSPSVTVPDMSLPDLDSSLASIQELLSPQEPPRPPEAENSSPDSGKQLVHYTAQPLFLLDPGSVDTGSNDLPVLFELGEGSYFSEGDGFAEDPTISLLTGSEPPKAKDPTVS
Summary of the method: as §1

SPIC = molecular target: T2, SPIC (Homo sapiens, UniProt Q8N5J4 1-248); settings: protein: recombinant; tags: N-terminal GST; dsDNA, one strand shown
T2 sequence: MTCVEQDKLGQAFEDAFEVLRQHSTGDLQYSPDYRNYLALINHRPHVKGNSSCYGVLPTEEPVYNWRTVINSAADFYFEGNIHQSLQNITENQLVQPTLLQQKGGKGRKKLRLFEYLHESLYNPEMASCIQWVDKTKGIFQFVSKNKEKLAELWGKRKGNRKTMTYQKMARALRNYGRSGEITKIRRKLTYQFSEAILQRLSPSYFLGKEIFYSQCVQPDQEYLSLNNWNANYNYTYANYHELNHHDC
Summary of the method: as §1

ELF4 = ELF4 (Homo sapiens, UniProt Q99607 1-663); settings: protein: recombinant; tags: N-terminal GST; dsDNA, one strand shown
Chain of ELF4 (Q99607 whole entry): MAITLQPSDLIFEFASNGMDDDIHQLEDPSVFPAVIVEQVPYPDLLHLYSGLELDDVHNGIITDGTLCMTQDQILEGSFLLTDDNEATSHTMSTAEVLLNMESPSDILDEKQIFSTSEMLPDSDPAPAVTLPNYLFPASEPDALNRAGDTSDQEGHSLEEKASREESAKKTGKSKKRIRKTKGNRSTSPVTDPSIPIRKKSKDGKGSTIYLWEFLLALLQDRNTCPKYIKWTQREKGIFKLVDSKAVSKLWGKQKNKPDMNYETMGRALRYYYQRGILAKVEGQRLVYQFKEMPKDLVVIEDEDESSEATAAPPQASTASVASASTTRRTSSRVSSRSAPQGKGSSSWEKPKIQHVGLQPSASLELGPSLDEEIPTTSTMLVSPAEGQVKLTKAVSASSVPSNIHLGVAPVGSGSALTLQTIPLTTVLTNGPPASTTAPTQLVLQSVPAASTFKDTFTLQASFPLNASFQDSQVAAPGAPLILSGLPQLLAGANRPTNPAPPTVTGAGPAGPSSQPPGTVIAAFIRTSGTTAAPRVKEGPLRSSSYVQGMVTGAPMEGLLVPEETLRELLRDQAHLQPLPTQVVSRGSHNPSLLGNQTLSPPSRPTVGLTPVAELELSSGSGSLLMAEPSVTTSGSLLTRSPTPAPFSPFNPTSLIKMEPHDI
Summary of the method: as §1

ELK4 = molecular target: T3, ELK4 (Homo sapiens, UniProt P28324-2 1-405); settings: protein: recombinant; tags: N-terminal GST; dsDNA, one strand shown
T3 sequence: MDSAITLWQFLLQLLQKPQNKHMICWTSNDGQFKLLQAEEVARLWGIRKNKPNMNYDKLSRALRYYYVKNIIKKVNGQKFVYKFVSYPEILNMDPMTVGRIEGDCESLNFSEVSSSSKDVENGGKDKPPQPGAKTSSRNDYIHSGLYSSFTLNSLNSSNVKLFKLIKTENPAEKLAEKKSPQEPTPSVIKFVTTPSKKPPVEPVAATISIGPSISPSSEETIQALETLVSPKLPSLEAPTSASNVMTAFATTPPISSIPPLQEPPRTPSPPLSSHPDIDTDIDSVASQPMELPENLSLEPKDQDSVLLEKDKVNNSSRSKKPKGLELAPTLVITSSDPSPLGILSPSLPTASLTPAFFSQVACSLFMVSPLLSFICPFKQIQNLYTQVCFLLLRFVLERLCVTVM
Summary of the method: as §1

ETV2 = molecular target: T4, ETV2 (Homo sapiens, UniProt O00321 1-342); settings: protein: recombinant; tags: N-terminal GST; dsDNA, one strand shown
T4 sequence: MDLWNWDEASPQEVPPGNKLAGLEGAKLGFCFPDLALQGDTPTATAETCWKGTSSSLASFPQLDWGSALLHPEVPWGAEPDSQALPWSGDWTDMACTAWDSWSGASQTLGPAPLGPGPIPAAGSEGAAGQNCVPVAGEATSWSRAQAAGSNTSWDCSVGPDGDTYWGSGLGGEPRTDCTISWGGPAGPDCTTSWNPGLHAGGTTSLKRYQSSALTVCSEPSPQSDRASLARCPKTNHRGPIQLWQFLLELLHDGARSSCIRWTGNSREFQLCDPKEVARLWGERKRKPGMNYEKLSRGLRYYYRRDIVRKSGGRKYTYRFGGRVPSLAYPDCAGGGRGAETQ
Summary of the method: as §1

ELF3 = molecular target: T5, ELF3 (Homo sapiens, UniProt P78545 1-371); settings: protein: recombinant; tags: N-terminal GST; dsDNA, one strand shown
T5 sequence: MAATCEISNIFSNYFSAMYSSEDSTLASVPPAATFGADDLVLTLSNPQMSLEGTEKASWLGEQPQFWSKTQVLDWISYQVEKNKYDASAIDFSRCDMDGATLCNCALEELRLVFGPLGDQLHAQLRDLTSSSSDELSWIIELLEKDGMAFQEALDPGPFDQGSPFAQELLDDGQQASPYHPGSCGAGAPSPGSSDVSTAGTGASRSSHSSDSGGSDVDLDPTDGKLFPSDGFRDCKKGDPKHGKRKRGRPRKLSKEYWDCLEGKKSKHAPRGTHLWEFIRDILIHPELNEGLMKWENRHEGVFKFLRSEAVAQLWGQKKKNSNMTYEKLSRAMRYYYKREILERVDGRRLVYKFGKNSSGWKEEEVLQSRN
Summary of the method: as §1

CRX = CRX (Homo sapiens, UniProt O43186 1-299); settings: protein: recombinant; tags: N-terminal GST; dsDNA, one strand shown
Chain of CRX (O43186 whole entry): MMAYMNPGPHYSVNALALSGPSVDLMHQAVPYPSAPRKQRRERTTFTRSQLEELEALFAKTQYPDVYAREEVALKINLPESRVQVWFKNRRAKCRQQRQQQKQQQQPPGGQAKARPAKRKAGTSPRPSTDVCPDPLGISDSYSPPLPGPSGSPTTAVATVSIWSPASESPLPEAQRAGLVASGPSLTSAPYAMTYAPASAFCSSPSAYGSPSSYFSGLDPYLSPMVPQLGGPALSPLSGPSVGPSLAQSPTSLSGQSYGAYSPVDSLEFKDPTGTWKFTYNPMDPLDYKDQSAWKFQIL
Summary of the method: as §1

ETV1 = ETV1 (Homo sapiens, UniProt P50549 1-477); settings: protein: recombinant; tags: N-terminal GST; dsDNA, one strand shown
Chain of ETV1 (P50549 whole entry): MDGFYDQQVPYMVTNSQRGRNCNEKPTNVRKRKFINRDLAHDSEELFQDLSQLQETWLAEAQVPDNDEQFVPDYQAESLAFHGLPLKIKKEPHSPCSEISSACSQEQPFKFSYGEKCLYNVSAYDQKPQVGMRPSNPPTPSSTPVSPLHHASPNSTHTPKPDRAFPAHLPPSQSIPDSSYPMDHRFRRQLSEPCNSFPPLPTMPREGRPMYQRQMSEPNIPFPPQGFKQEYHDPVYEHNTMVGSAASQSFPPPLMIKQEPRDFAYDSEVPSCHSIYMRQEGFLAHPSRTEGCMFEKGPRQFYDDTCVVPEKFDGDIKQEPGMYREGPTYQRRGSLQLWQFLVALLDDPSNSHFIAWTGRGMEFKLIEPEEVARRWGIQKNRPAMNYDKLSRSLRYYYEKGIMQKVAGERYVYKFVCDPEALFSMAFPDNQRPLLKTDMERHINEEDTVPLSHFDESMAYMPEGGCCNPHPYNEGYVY
Summary of the method: as §1

ERF = molecular target: T6, ERF (Homo sapiens, UniProt P50548 1-548); settings: protein: recombinant; tags: N-terminal GST; dsDNA, one strand shown
T6 sequence: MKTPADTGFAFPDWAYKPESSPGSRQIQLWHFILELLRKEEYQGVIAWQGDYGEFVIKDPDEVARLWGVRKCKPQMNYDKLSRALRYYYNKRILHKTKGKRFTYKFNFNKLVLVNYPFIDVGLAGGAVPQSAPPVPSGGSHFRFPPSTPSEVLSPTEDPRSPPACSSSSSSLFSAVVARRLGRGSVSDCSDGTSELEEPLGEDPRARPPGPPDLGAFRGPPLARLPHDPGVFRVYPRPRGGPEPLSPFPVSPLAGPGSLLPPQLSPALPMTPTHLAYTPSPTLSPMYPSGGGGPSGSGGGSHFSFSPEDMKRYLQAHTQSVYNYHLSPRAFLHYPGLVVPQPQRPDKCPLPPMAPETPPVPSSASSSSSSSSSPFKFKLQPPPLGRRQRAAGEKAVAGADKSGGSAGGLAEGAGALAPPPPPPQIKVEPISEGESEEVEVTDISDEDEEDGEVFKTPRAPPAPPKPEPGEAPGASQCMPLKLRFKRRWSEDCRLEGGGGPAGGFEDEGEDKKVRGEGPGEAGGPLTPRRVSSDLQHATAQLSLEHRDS
Summary of the method: as §1

ETV3L = molecular target: T7, ETV3L (Homo sapiens, UniProt Q6ZN32 1-361); settings: protein: recombinant; tags: N-terminal GST; dsDNA, one strand shown
T7 sequence: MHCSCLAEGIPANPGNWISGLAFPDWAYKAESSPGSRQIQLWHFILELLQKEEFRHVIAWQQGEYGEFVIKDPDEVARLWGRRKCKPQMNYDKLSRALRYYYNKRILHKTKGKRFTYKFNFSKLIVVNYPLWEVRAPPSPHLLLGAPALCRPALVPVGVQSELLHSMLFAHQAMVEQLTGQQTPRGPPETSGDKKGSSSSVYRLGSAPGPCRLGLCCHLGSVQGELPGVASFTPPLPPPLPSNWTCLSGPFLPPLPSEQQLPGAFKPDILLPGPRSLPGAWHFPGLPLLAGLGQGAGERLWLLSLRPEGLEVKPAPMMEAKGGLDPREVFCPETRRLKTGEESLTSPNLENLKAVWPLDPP
Summary of the method: as §1

ETS2 = molecular target: T8, ETS2 (Homo sapiens, UniProt P15036 1-469); settings: protein: recombinant; tags: N-terminal GST; dsDNA, one strand shown
T8 sequence: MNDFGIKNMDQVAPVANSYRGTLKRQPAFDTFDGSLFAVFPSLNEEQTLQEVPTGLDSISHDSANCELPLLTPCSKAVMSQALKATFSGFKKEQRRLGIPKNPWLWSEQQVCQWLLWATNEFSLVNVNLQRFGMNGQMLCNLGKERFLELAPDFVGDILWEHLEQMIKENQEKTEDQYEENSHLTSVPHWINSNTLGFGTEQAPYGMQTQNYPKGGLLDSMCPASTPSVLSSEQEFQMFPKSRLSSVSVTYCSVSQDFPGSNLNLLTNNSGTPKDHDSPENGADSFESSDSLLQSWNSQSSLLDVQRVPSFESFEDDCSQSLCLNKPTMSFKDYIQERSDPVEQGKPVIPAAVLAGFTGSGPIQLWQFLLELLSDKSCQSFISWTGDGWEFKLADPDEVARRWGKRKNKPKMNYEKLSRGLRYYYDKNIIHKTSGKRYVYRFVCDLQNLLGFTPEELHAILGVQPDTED
Summary of the method: as §1

SPDEF = molecular target: T9, SPDEF (Homo sapiens, UniProt O95238 1-335); settings: protein: recombinant; tags: N-terminal GST; dsDNA, one strand shown
T9 sequence: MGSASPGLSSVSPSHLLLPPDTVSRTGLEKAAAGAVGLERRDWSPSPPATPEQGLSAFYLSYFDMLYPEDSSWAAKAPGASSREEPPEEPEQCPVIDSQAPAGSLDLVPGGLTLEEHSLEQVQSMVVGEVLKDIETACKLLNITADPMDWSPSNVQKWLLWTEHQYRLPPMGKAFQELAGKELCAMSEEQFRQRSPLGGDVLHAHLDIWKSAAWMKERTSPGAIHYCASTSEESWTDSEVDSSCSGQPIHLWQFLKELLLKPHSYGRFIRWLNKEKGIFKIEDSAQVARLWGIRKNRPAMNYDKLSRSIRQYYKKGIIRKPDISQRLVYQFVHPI
Summary of the method: as §1

ETV7 = molecular target: T10, ETV7 (Homo sapiens, UniProt Q9Y603 1-341); settings: protein: recombinant; tags: N-terminal GST; dsDNA, one strand shown
T10 sequence: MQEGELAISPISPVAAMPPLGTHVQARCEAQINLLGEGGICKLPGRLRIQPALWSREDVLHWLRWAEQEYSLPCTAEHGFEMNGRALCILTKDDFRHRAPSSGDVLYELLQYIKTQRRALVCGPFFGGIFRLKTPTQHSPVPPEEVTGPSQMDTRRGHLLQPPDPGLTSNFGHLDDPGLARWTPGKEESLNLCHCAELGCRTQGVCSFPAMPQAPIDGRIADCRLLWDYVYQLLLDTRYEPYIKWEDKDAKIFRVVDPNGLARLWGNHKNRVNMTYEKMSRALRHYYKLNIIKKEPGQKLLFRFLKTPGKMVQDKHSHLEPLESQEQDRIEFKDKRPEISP
Summary of the method: as §1

ELF5 = molecular target: T11, ELF5 (Homo sapiens, UniProt Q9UKW6-2 1-255); settings: protein: recombinant; tags: N-terminal GST; dsDNA, one strand shown
T11 sequence: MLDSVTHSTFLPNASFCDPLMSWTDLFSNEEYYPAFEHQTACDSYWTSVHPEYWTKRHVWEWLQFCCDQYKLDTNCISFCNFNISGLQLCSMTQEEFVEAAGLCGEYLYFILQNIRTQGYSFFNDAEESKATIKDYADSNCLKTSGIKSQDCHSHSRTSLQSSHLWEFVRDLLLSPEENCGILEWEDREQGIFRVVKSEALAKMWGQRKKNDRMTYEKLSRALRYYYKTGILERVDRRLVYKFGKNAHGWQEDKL
Summary of the method: as §1

ETV3 = molecular target: T12, ETV3 (Homo sapiens, UniProt P41162-2 1-143); settings: protein: recombinant; tags: N-terminal GST; dsDNA, one strand shown
T12 sequence: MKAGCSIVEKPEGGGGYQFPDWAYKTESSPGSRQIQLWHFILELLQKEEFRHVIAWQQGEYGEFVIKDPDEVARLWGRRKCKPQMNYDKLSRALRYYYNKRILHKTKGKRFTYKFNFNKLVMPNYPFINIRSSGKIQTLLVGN
Summary of the method: as §1

ETV6 = ETV6 (Homo sapiens, UniProt P41212 1-452); settings: protein: recombinant; tags: N-terminal GST; dsDNA, one strand shown
Chain of ETV6 (P41212 whole entry): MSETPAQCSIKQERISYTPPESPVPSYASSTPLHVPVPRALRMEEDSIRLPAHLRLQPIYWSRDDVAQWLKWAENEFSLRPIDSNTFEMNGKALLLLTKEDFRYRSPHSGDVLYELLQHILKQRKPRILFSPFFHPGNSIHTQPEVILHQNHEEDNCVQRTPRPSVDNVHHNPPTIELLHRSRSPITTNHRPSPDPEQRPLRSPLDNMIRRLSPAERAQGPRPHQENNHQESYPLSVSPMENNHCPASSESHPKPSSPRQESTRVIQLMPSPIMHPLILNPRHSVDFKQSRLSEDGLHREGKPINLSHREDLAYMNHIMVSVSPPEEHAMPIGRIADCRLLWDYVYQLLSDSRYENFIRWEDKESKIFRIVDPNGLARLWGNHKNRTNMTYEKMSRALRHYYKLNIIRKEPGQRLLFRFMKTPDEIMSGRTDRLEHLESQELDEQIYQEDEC
Summary of the method: as §1

In the case of AATCCG, the binding signal (FEV) is reported as 2.44 fold enrichment (6-mer frequency, TF over GST control), the binding signal (ETV5) is reported as 1.65 fold enrichment (6-mer frequency, TF over GST control) and the binding signal (HSF1) is reported as 2.09 fold enrichment (6-mer frequency, TF over GST control). The binding signal (SPIC) was 1.48 fold enrichment (6-mer frequency, TF over GST control), the binding signal (ELF4) was 1.46 fold enrichment (6-mer frequency, TF over GST control) and the binding signal (ELK4) was 1.33 fold enrichment (6-mer frequency, TF over GST control). The binding signal (ETV2) was 1.47 fold enrichment (6-mer frequency, TF over GST control), the binding signal (ELF3) was 1.32 fold enrichment (6-mer frequency, TF over GST control) and the binding signal (CRX) was 3.2 fold enrichment (6-mer frequency, TF over GST control). For the same sequence, the binding signal (ETV1) was 1.43 fold enrichment (6-mer frequency, TF over GST control), the binding signal (ERF) was 1.5 fold enrichment (6-mer frequency, TF over GST control) and the binding signal (ETV3L) was 1.6 fold enrichment (6-mer frequency, TF over GST control). For the same sequence, the binding signal (ETS2) was 1.7 fold enrichment (6-mer frequency, TF over GST control), the binding signal (SPDEF) was 2.04 fold enrichment (6-mer frequency, TF over GST control) and the binding signal (ETV7) was 1.51 fold enrichment (6-mer frequency, TF over GST control). The binding signal (ELF5) was 1.74 fold enrichment (6-mer frequency, TF over GST control), the binding signal (ETV3) was 1.66 fold enrichment (6-mer frequency, TF over GST control) and the binding signal (ETV6) was 1.49 fold enrichment (6-mer frequency, TF over GST control).
